Screen size: about 330,000 compounds; about 4,200 (1.3%) were called active. Not shown: some 6% with an inconclusive outcome. Shown is part of a subset that was picked to be rich in actives. Entries that show only a call come without a potency. A number with no mark means an inactive call. Calls follow the shape of the dose curve; as a rule, active = well fitted activation curve with a large enough effect; inconclusive = small, poorly fitted or top-dose-only effect; inactive = no such curve, though single readings can be large or run the other way.

This note sets out measurements from PubChem BioAssay AID504466 (National Center for Advancing Translational Sciences (NCATS), 2011).
Potency is read from the fitted curve at half-maximal effect.

The nature of this experiment: qHTS screen for small molecules that induce genotoxicity in human embryonic kidney (HEK293T) cells expressing luciferase-tagged ELG1. Also: nearly all actives have a fitted effect of over 60% in size. The following applies: HEK293T ELG1-luciferase reporter, luminescence, 16 h; series mostly up to 46 µM. The method, boiled down:
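ELG1-luciferase HEK293T cells, 2,000/well; compound pinned in; 16 hr, 37 °C, 5% CO2; ONE-Glo, 30 min RT; luminescence on CCD imager.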
For orientation: qHTS replaces the single test concentration by a dilution series.
Consider `COc1ccc(CNC(=O)C[C@H]2C[C@H](C(=O)N3CCOCC3)[C@@]3(CCC4CCCC4)c4[nH]c5ccc(Cl)cc5c4CCN3C2=O)cc1OC`, for which the Potency entry is “inactive”.
The same measure, in the same setting: as for `COc1cccc(-c2nc3cc(C)ccc3o2)c1`, the figure is 1.3 µM (active); as for `O=C(NCCC1=CCCCC1)C1CCN(Cc2cnn(-c3ccccc3)c2-n2cccc2)CC1`, “inactive”; as for `O=C(OCCN1C(=O)c2ccccc2C1=O)[C@@H]1CC(O)CN1S(=O)(=O)c1ccccc1[N+](=O)[O-]` (stereo partly drawn), “inactive”.
`COc1cc(OC)cc(C(=O)NC(C(=O)N2CCC2)C(C)C)c1` (stereo not drawn): the Potency entry was “inactive”.
Take `CC(Sc1ncnc2c1cnn2-c1ccccc1)C(=O)Nc1ccc(N2CCOCC2)cc1` (stereo not drawn): the Potency result was “inactive”.
The same measure, in the same setting: the entry for `O=C(COC(=O)COc1cc(Cl)c(Cl)cc1Cl)NC1CC1` is “inactive”; for `O=C(CSCc1cccs1)N1CCCC1` it is 16.4 µM (active); for `O=C(O)c1ccccc1C(=O)Nc1nc(-c2ccccc2)cs1` it is “inactive”.
On the same count and under the same terms, the figure for `Nc1ccc(C(=O)Nc2ccccc2N)cc1` is 14.6 µM (active); for `O=C(CNC(=O)c1ccc2ccccc2c1)Nc1ncccc1O` it is “inactive”; for `C[C@H](CO)N1C[C@H](C)[C@@H](CN(C)S(=O)(=O)c2ccc(F)cc2)Oc2c(NC(=O)Nc3ccccc3)cccc2C1=O` it is “inactive”.
Still for that read-out and setting: the entry for `CC(C)n1cnc2c(NCc3ccccc3)cc(OCC3CCN(C)CC3)cc21` is “inactive”; for `CCc1c(C)sc(NC(=O)c2ccc(Br)o2)c1C(=O)OC` it is “inactive”.
For `COC(=O)[C@]1(Cc2ccccc2)N[C@H](CN(C)S(=O)(=O)c2ccc(OC(F)(F)F)cc2)[C@@H]2C(=O)N(C)C(=O)[C@@H]21`, the Potency entry was “inactive”.
Same read-out and setting: the entry for `O=C(Nc1ncccc1O)c1ccc(S(=O)(=O)N2CCCC2)cc1` is “inactive”; for `O=C(Nc1cc(S(=O)(=O)N2CCCCC2)ccc1Cl)C1COc2ccccc2O1` (stereo not drawn) it is “inactive”; for `COC(=O)c1ccc(NC(=O)c2ccco2)cc1` it is 20.6 µM (active).
Turning to `Cn1c(SCC(=O)c2ccccc2)ncc(C(=O)Nc2ccc(F)cc2)c1=O`, the Potency result was “inactive”.
In the case of `O=C(Nc1ccc(NC(=O)c2ccccc2F)cc1)c1ccccc1F`, the Potency result was “inactive”.
On the same count and under the same terms, as for `COc1ccc(C(=O)Cc2cnn(-c3ccccc3)c2)c(O)c1`, the figure is 18.4 µM (active); as for `COc1ccc(NC(=O)c2sc(N)nc2-c2ccccc2)cc1`, “inactive”; as for `Cc1ccc(C(=O)c2c(NC(=O)c3ccccc3)sc(C)c2C)cc1`, “inactive”.
`CCCc1cc(=O)oc2c(C)c(OCC(=O)Nc3ccccn3)ccc12`: the Potency is 5.17 µM (active).
The same measure, in the same setting: as for `CCc1ccc(-c2cc(C(=O)NCc3ccco3)c3ccccc3n2)s1`, the entry is “inactive”; as for `CC[C@@H](C)[C@@H]1CN([C@@H](C)CN2CCC[C@H]2CN2C(N)=NC[C@H]2C(C)C)C(=N)N1CCc1ccc(Cl)c(Cl)c1`, “inactive”; as for `COc1ccc(NC(=O)CCN2CCCC2)c(OC)c1`, “inactive”.
Regarding `O=C(COc1ccccc1F)Nc1nc(-c2ccccn2)cs1`, the Potency result is “inactive”.
Take `C[C@H](CO)N1C[C@H](C)[C@H](CN(C)C(=O)Nc2ccc(C(F)(F)F)cc2)Oc2c(NC(=O)c3ccncc3)cccc2C1=O`: the Potency entry was “inactive”.
Still for that read-out and setting: as for `O=C(NCCOc1ccccc1)c1ccccc1`, the figure is 1.64 µM (active); as for `COc1ccc(C(=O)CC(=O)c2ccc(C)cc2)c(O)c1`, “inactive”; as for `CCOC(=O)c1ccc(NC(=O)CNC(=O)c2ccco2)cc1`, “inactive”.
On the same count and under the same terms, as for `CCn1c(SCC(=O)Nc2ccc3c(c2)OCCO3)nnc1C(C)C`, the entry is “inactive”; as for `Cc1ccc(Br)c(NS(=O)(=O)c2cccc(C(=O)N3CCNC(=O)C3)c2)c1`, “inactive”; as for `C[C@H](NS(=O)(=O)c1ccc(Cl)cc1)C(=O)OCC(=O)N1CCOCC1`, “inactive”.
Still for that read-out and setting: the entry for `CCCSc1nc2sc3c(c2c(=O)n1-c1ccc(OC)cc1)CCN(C)C3` is “inactive”; for `Clc1ccc(Nc2nc(-c3cccs3)cs2)nc1` it is 1.16 µM (active); for `Cc1occc1C(=O)Nc1cccc(S(=O)(=O)N2CCOCC2)c1` it is “inactive”.
In the case of `COc1ccc(CNC(=O)COc2ccccc2C(=O)c2cnn(-c3ccccc3)c2)cc1OC`, the Potency entry was “inactive”.
On the same count and under the same terms, as for `O=C(CCNC(=O)c1ccccc1)NN=Cc1ccc(Br)o1`, the entry is “inactive”.
In the case of `CCOc1ccc(Br)cc1S(=O)(=O)Nc1ccc(S(=O)(=O)Nc2cc(C)on2)cc1`, the Potency entry was “inactive”.
`COc1cc(OC)c(C(=O)NNC(=O)c2ccccc2-n2cccc2)cc1OC`: the Potency entry was “inactive”.
Turning to `COc1ccccc1NC(=O)COC(=O)CNC(=O)C1CCCCC1`, the Potency entry was “inactive”.
Consider `COc1ccc(/C=N/Nc2nc3ccccc3o2)cc1OC`, for which the Potency was 2.59 µM (active).
As for `COc1cccc(C(=O)NCCSc2ccc(Br)cc2)c1`, the Potency result is “inactive”.
Turning to `CCN1C(=O)c2cccc3c(N)ccc1c23`, the Potency was 20.6 µM (active).
`Cc1nc(NC(=O)c2ccc3c(c2)OCCO3)ccc1Br`: the Potency entry is “inactive”.
On the same count and under the same terms, the entry for `CN(CC(=O)Nc1ccc(OC(F)F)cc1)S(=O)(=O)/C=C/c1ccccc1` is “inactive”; for `COc1ccc2sc(-c3ccc(N(C)C)cc3)c(-c3ccc4cc[nH]c4c3)c2c1` it is “inactive”.
Same read-out and setting: as for `O=C1N[C@H](Cc2c[nH]c3ccccc23)COC(=O)[C@H](Cc2ccc(F)cc2)C/C=C\C[C@H]1CC(=O)N(CCO)Cc1ccccc1`, the entry is “inactive”; as for `O=C(NCCCN1CCOCC1)c1cn(-c2ccccc2)nc1-c1ccc(F)cc1`, “inactive”.
Same read-out and setting: as for `O=C(COc1ccc2oc3c(c2c1)CCCC3)Nc1ccccn1`, the figure is 16.4 µM (active); as for `O=C(O)c1ccccc1-c1ccccc1C(=O)Nc1cccc2ccccc12`, “inactive”.
On to `COc1ccc(CC(=O)N[C@@H]2c3cc(OC)c(OC)cc3C[C@H]2OCc2ccccc2)cc1`, for which the Potency result is “inactive”.
For the compound `O=C(Nc1ccc(NC(=O)c2cccs2)cc1)c1ccc2ccccc2c1`, the Potency result is “inactive”.
Same read-out and setting: the entry for `CCOC(=O)C1=C(C)N(C[C@@H]2CC[C@@H](Cc3ccc(-c4ccccc4)cc3)O2)C(=O)NC1c1ccc([N+](=O)[O-])cc1` (stereo partly drawn) is “inactive”.
Still for that read-out and setting: the figure for `O=C(Oc1ccc(-c2nc(-c3ccccn3)no2)cc1)c1ccccc1` is 0.517 µM (active).
Same read-out and setting: the entry for `CN(Cc1cnccn1)C(=O)c1cc(COc2cccc(C(F)(F)F)c2)on1` is “inactive”.
On to `O=C(Nc1ccccc1)c1ccc(NC(=O)c2cccs2)cc1`, for which the Potency entry is “inactive”.
Same read-out and setting: as for `O=C(CSc1nnc2n1CCCN2)c1ccccc1`, the entry is “inactive”.
On the same count and under the same terms, as for `COc1cc(/C=N/O)ccc1OCc1ccc([N+](=O)[O-])cc1`, the figure is 9.2 µM (active); as for `CC(C)(C)OC(=O)C[C@@H]1C/C=C\C[C@@H](CC(=O)N[C@H](CO)Cc2ccccc2)C(=O)NC[C@@H](c2ccccc2)OC1=O`, “inactive”; as for `Cc1ccc(C)c(N2CCN(C(=O)CCc3nc(-c4cccc(C(F)(F)F)c4)no3)CC2)c1`, “inactive”.
`CC(=O)Nc1ccc(NC(=O)COC(=O)C2CCC(C(C)(C)C)CC2)cc1` (stereo not drawn): the Potency entry is “inactive”.
On the same count and under the same terms, as for `COc1cc(NC(=O)c2[nH]cnc2C(N)=O)cc(C(=O)Nc2cccc(C(F)(F)F)c2)c1`, the entry is “inactive”; as for `O=C(NNc1ncnc2c1cnn2-c1ccccc1)c1ccco1`, “inactive”.
Still for that read-out and setting: as for `COc1ccc(-n2nnnc2-c2nc3ccccc3s2)cc1`, the figure is 1.46 µM (active).
Same read-out and setting: as for `O=C(N[C@H]1C/C=C\C(c2cccc(F)c2)N(Cc2ccccc2)C(=O)C1)OCC1c2ccccc2-c2ccccc21` (stereo partly drawn), the entry is “inactive”; as for `C[C@H](CO)N1C[C@H](C)[C@@H](CN(C)S(=O)(=O)c2ccc(F)cc2)Oc2ccc(NC(=O)CCC(F)(F)F)cc2C1=O`, “inactive”.
With `O=C(C[C@H]1C[C@H](C(=O)N2CCOCC2)[C@@]2(CCC3CCCC3)c3[nH]c4ccc(Cl)cc4c3CCN2C1=O)NCc1ccco1`, the Potency result is “inactive”.
Same read-out and setting: the figure for `O=C(Nc1nc2ccccc2s1)c1ccc2c(c1)OCO2` is 0.58 µM (active).
With `CC(=O)c1ccc2c(ccc3ccccc32)c1`, the Potency was 23.1 µM (active).
Same read-out and setting: as for `CCn1c2ccc(F)cc2c2nnc(SCCN3CCOCC3)nc21`, the entry is “inactive”.
On the same count and under the same terms, the entry for `O=C(OCC(=O)N1CCCCC1)c1ccc(OC(F)(F)F)cc1` is “inactive”.
Still for that read-out and setting: the entry for `CC[C@]1(C(=O)OC)[C@H]2C(=O)N(Cc3ccccc3)C(=O)[C@H]2[C@H]2CN=C(SCc3ccc(C#N)cc3)N21` is “inactive”.
For the compound `Cc1cccc(-n2ncc3c(=O)[nH]c(SCC(=O)Nc4cc(C)on4)nc32)c1`, the Potency result is “inactive”.
As for `CCCc1cc(=O)oc2c(C)c(OCC(=O)N3CCC(C(=O)O)CC3)ccc12`, the Potency result was “inactive”.
On the same count and under the same terms, as for `OC(c1nnc(-c2ccccc2)o1)c1cccs1` (stereo not drawn), the entry is “inactive”; as for `O=C(CN1C(=O)NC(Cc2c[nH]c3ccccc23)C1=O)Nc1ccccc1C(F)(F)F` (stereo not drawn), “inactive”.
On to `Cc1ccc(C(=O)CSc2ccccc2C(=O)O)cc1`, for which the activity change, positive = activation was 12.5% [at 9.26 µM].
Consider `COc1ccc(C(=O)Nc2ccccc2C(=O)NCc2ccco2)cc1`, for which the Potency entry was “inactive”.
Still for that read-out and setting: the figure for `COc1ccc(Nc2nc(-c3ccccc3)cs2)cc1` is 0.58 µM (active).
The same measure, in the same setting: the entry for `O=C(Nc1cccc(S(=O)(=O)N2CCCC2)c1)c1cncc(Br)c1` is “inactive”.
The same measure, in the same setting: as for `O=C(COC(=O)COc1ccccc1F)Nc1cccc(S(=O)(=O)N2CCCCC2)c1`, the entry is “inactive”.
As to `CC1O[C@@H](OC2C(O)C(C)O[C@H](OC(=O)[C@]34CCC(C)(C)C[C@H]3C3=CCC5[C@@]6(C)CC(O)C(O[C@@H]7OC(CO)C(O)[C@@H](O)[C@@H]7O)[C@@](C)(C(=O)O)C6CC[C@@]5(C)[C@]3(CO)CC4)C2O[C@H]2OC(C)[C@@H](O[C@@H]3OCC(O[C@@H]4OC(CO)C(O)[C@H](O)C4O)[C@@H](O)[C@@H]3O)[C@H](O)C2O)C(O)C(O)C1O` (stereo partly drawn), the Potency result is “inactive”.
The same measure, in the same setting: the figure for `C/C(=N\Nc1ncc(Cl)cc1Cl)c1cccs1` is 5.17 µM (active).
On the same count and under the same terms, as for `O=C(NCCCn1ccnc1)c1ccccc1F`, the entry is “inactive”.
The same measure, in the same setting: the entry for `COc1ccc(-c2cc(C(=O)NCCCn3ccnc3)no2)cc1` is “inactive”.
`CCn1nnc2cc(C(=O)Nc3ccc(C(=O)OC(C)C)cc3)ccc21`: the Potency result was “inactive”.
Regarding `CCOc1ccccc1/C=N/Nc1nc2ccccc2o1`, the Potency result is “inactive”.
On the same count and under the same terms, as for `O=C1CC2(CCCC2)C(=O)N1CN1CCN(S(=O)(=O)c2ccc(F)cc2F)CC1`, the entry is “inactive”.
Consider `O=C(COC(=O)c1cccc(Cl)c1)NC(=O)NCc1ccccc1`, for which the Potency result was “inactive”.
On the same count and under the same terms, as for `Oc1c(Br)cccc1/C=N/Nc1c(F)c(F)c(F)c(F)c1F`, the entry is “inactive”; as for `COc1ccccc1-c1nnc(NC(=O)c2ccc3ncsc3c2)o1`, “inactive”; as for `Cc1ccc(NC(=O)c2ccc(Cl)nc2)cc1S(=O)(=O)N1CCOCC1`, “inactive”.
The same measure, in the same setting: the entry for `CN1C/C(=C/c2cccs2)C(=O)/C(=C\c2cccs2)C1` is “inactive”.
With `COc1ccc(-c2noc(-c3cccc(OC)c3OC)n2)cc1OC`, the Potency was 3.26 µM (active).
Still for that read-out and setting: as for `CSc1ccc(C#N)cc1NC(=O)c1cccc(Cl)c1`, the entry is “inactive”.
On the same count and under the same terms, the entry for `COc1ccc(CNC(=O)C[C@H]2C[C@H](C(=O)N3CCOCC3)[C@@]3(C)c4[nH]c5cc(CCC(=O)N(C)C)ccc5c4CCN3C2=O)cc1OC` is “inactive”.
The same measure, in the same setting: the entry for `CS(=O)(=O)N1CCN(c2cccc(Cl)n2)CC1` is “inactive”; for `CCC(=O)N1CCCc2ccccc21` it is “inactive”; for `Cc1cc(C)c2nc(NC(=O)C3CCCO3)sc2c1` (stereo not drawn) it is 3.55 µM (active).
`CC(C)(C)C(=O)Nc1ccc(-c2cn3cccnc3n2)cc1`: the Potency was 18.3 µM (active).
